In PubChem BioAssay (Tox21):
Inconclusive results are not listed. Where a call stands in place of a potency, no number is given. Values without a mark were called inactive. Activity calls are given as the source filed them. Calls come from the whole dose curve; as a rule, active = well fitted cell-killing curve with a large enough effect in the repeat runs; inconclusive = weak or mixed curves, or effect the other way; inactive = flat fitted curve, though single readings scatter.

Experiment: cAMP Responsive Elements (CRE) small molecule antagonists, cell-based qHTS assay: qHTS cell viability counter screen (AID 2060913); note: nearly all actives have a fitted effect of over 40% in size
Conditions: CRE-bla HEK293T viability, CellTiter-Glo luminescence, 5 h; series mostly up to 92.4 µM
Procedure, shortened: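 CRE-bla HEK293T cells (2,000/well, 18 h) given compound plus NKH477 0.25 uM final for 3 h at 37C; viability counter-screen by CellTiter-Glo luminescence in same wells after 30 min.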

SMILES	Potency	viability change, negative = cytotoxic
CC(CO)(CO)CO	inactive	
Nc1ccc(Cl)cc1Cl	inactive	
O=C(c1ccccc1)c1ccc(O)cc1	inactive	
CCCC(=O)OC(=O)CCC	inactive	
Cc1ncc(CO)c(C=O)c1O	inactive	
O=Cc1ccc(Cl)cc1	inactive	
CCc1ccc(C)nc1	inactive	
O=C(CC(C(=O)OC1CCCCC1)S(=O)(=O)O)OC1CCCCC1 (stereo not given)	inactive	
O=C=Nc1cccc(C(F)(F)F)c1	inactive	
O=P(O)(O)C(O)(Cc1cccnc1)P(=O)(O)O	inactive	
Cn1cnc2c1c(=O)[nH]c(=O)n2C	inactive	
O=C(O)C[C@H](NC(=O)OCc1ccccc1)C(=O)O	inactive	
Nc1ccc(Cl)c(N)c1	inactive	
COC(=O)c1ccc(C)cc1	inactive	
CN(C)CCCN1c2ccccc2Sc2ccccc21	inactive	
CCC(C)(Oc1ccc(C2(c3ccc(OC(C)(CC)C(=O)O)cc3)CCCCC2)cc1)C(=O)O (stereo not given)	inactive	
CN(C)C(=O)NC1(c2ccccc2)CCN(CCC[C@]2(c3ccc(Cl)c(Cl)c3)CCCN(C(=O)c3ccccc3)C2)CC1		-0.11% [at 18.9 µM]
NS(=O)(=O)c1cc2c(cc1Cl)CN(C1CCCCC1)C2=O	inactive	
O=C(OOC(=O)c1ccccc1)c1ccccc1	inactive	
NC(=S)NNC(N)=S	inactive	

SMILES	Potency	viability change, negative = cytotoxic
O=C1CC2(CCCC2)CC(=O)N1CCCCN1CCN(c2ncccn2)CC1	inactive	
CCN1C(=O)c2ccccc2C1Nc1ccc(OCCN2CCCCC2)cc1 (stereo not given)	inactive	
COC(=O)Nc1ccc(Cl)c(Cl)c1	inactive	
CN1CCc2cccc3c2[C@H]1Cc1ccc(O)c(O)c1-3	inactive	
O=S(=O)(O)c1ccc2c(N=Nc3ccc(S(=O)(=O)O)c4ccccc34)c(O)c(S(=O)(=O)O)cc2c1		7.11% [at 8.39 µM]
Clc1ccc(C(Cn2ccnc2)OCc2ccc(Sc3ccccc3)cc2)c(Cl)c1 (stereo not given)	inactive	
Oc1cccc(-c2c3nc(c(-c4cccc(O)c4)c4ccc([nH]4)c(-c4cccc(O)c4)c4nc(c(-c5cccc(O)c5)c5ccc2[nH]5)CC4)C=C3)c1	inactive	
CN1CCN(N)CC1	inactive	
C=CCOC(=O)COCCC(C)C	inactive	
CC(=O)NCCCS(=O)(=O)O	inactive	
C1CCSC1	inactive	
CCOC(=O)COC(=O)c1ccccc1C(=O)OCC	inactive	
O=C(OCc1ccccc1)c1ccc(O)cc1	inactive	
CC(C)=CCC/C(C)=C\CO	inactive	
CCOC(=O)NCCOc1ccc(Oc2ccccc2)cc1	inactive	
Nc1ccc(C(=O)Nc2ccccc2N)cc1	inactive	
O=C1OC[C@H](Cc2cccc(O)c2)[C@H]1Cc1cccc(O)c1	inactive	
CC1(C)CCC(C)(C)c2cc(NC(=O)c3ccc(C(=O)O)cc3)ccc21	inactive	
O=C(O)CNc1ccccc1	inactive	
CCCCCC[C@@H](O)C/C=C\CCCCCCCC(=O)OC	inactive	
